The panel holds about 83,000 compounds, 20% with a hit somewhere; the sample as a whole holds those more often.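 Testing used 96-well plates and a 48-hour single-concentration exposure. Example: -40 means 40% of the starting cells died.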 Values without a mark were called inactive. Active and inactive are the calls of the source. How the source made its calls: active means growth percent below 10; inactive means the rest.

The values that follow come from PubChem BioAssay (NCI).

Holding throughout (experiment): NCI-60 one-dose screen, 48 h (100 = growth as untreated, 0 = no growth, -100 = all killed)
Common to all, as to conditions: 10 µM

Test [1] has as its system DU-145 prostate.
For test [2], the system named is K-562 leukemia.
For test [3], the system named is MALME-3M melanoma.
The test system of test [4] is MDA-MB-231 breast.
Test [5] relates to RXF 393 renal.
The subject of test [6] is SF-268 CNS.
Test [7] concerns SF-295 CNS.
Test [8] relates to SF-539 CNS.
The subject of test [9] is UACC-257 melanoma.
In test [10] the test system is M14 melanoma.
Test [11] has as its system HCT-15 colon.
Test [12] relates to HT29 colon.
Test [13] relates to SNB-75 CNS.
For test [14], the system named is SNB-19 CNS.
For test [15], the system named is U251 CNS.
The subject of test [16] is PC-3 prostate.
Test [17] deals with SK-MEL-5 melanoma.
Test [18] relates to UACC-62 melanoma.
Test [19] has as its system LOX IMVI melanoma.
Test [20] deals with SK-MEL-28 melanoma.

For `O=C(Cn1cc(CO)nn1)Nc1nc2ccccc2s1`, the growth in test [1] was 113%; in test [2], 94.8%; in [3], 93.8%; in test [4], 100%; in test [5], 112%; in [6], 99%. Moreover, the growth in [7] is 106%; in test [8], 95%; in [9] it was 104%; in test [10], 94.7%; in test [11], 105%; in test [12], 99.5%. The growth in test [13] is 92.4%; in test [14], 96.9%; in [15], 102%; in test [16] it was 96.3%; in test [17] it was 102%; in test [18] it was 97%. For the same compound, the figures for the growth in test [19] and in test [20] were 95.1% and 106%, respectively.
`O=C(CCl)Nc1ccc(Cc2ccc(NC(=O)CCl)cc2)cc1`: the growth in test [1] is 32.3%; in test [2], 0.772% (active); in test [3] it was -67.5% (active); in test [4], -15.8% (active); in [5], -50.7% (active); in test [6], 10.1%. Moreover, the growth in test [7] was 70.1%; in test [8], -87.7% (active); in [9], 16.3%; in [10] it was -35.3% (active); in [11], -39.7% (active); in test [12], -39.1% (active). For the same compound, the growth in test [13] was 61.1%; in test [14] it was 26.3%; in [15], -85.7% (active); in test [16], 2.98% (active); in test [17], -88.5% (active); in test [18], -9.18% (active). Besides, the results for the growth in [19] and in [20] were -84.6% (active) and 5.21% (active), respectively.
In the case of `COc1cc2cc(Oc3ccc(NC(=O)Nc4ccc(Cl)c(C(F)(F)F)c4)cc3)c(C)nc2cc1OC`, the growth is 12.7% in test [1]; -9.54% (active) in test [2]; -23% (active) in test [3]; -50.6% (active) in test [4]; -33.4% (active) in [5]; -10.2% (active) in [6]. The growth in test [7] is -70.9% (active); in [8], -36.2% (active); in test [9] it was -12.5% (active); in test [10], -73.6% (active); in [11], 1.27% (active); in test [12], -24.9% (active). For the same compound, the growth in test [13] is 12.5%; in [14], 23.7%; in test [15], -80.4% (active); in test [16], -0.614% (active); in test [17], -73.4% (active); in test [18] it was -51.5% (active). In addition, the growth was -81.3% (active) in test [19] and -35.9% (active) in [20].
For the compound `Cc1ccc(NCCN(C)CC(C)O)c2c(=O)c3ccccc3sc12` (stereo not given), the growth in [1] is 47.4%; in test [2], 0.188% (active); in test [3], 34.6%; in test [4], 36.9%; in [5], 24.8%; in [6] it was 56.6%. In addition, the growth in test [7] is 53.3%; in test [8] it was 53.2%; in [9] it was 45.9%; in test [10], -49% (active); in test [11], 32.7%; in [12], 7.09% (active). Further, the growth in [13] is 57%; in [14], 54.5%; in test [15] it was 31.9%; in test [16], 41%; in test [17], 58.1%; in test [18], -2.71% (active). Also, the growth in test [19] is 12.6%; in test [20], 57%.
As to `Cn1cnc([N+](=O)[O-])c1/C=C1\Oc2ccc(Br)cc2C1=O`, the growth was 91.9% in test [1]; 67.1% in [2]; 96.2% in [3]; 91.8% in [4]; 102% in test [5]; 90% in [6]. Besides, the growth is 87.6% in test [7]; 104% in test [8]; 84.8% in test [9]; 95.4% in test [10]; 70.4% in test [11]; 83.8% in [12]. In addition, the growth in [13] is 88.1%; in test [14], 90.1%; in test [15], 101%; in test [16], 81.5%; in [17] it was 91.2%; in [18], 96.6%. Besides, the growth is 72.8% in test [19] and 97.4% in [20].
Turning to `O=C(CSc1nnc(-c2ccc(Cl)cc2)o1)Nc1ccc(C(=O)/C=C/c2ccc(Cl)cc2)cc1`, the growth in [1] was 103%; in test [2], 93.4%; in test [3], 114%; in test [4] it was 104%; in test [5] it was 99.1%; in test [6], 99.7%. Besides, the growth in test [7] was 101%; in [8] it was 117%; in [9], 98.7%; in [10], 104%; in test [11], 107%; in test [12], 99%. The growth was 98.1% in test [13]; 94.6% in test [14]; 104% in test [15]; 92.8% in test [16]; 94.1% in [17]; 87.6% in test [18]. Moreover, the growth was 98% in test [19] and 110% in test [20].
For the compound `COc1cc(-c2nn(-c3cccc(NC(=O)CCNc4ccc(N5CCOCC5)cc4)c3)cc2-c2ccncc2)ccc1Cl`, the growth in test [1] was 29.2%; in test [2], 11.2%; in test [3] it was 21.9%; in test [4] it was -9.17% (active); in test [5], 20.9%; in test [6] it was 31.8%. The growth in test [7] was 13.4%; in test [8], 29.1%; in [9], 20.1%; in [10] it was 2.71% (active); in [11] it was 14.2%; in test [12] it was 11.8%. In addition, the growth was 40.1% in test [13]; 32.9% in test [14]; 24% in test [15]; 8.06% (active) in test [16]; -40.5% (active) in [17]; 13.9% in [18]. For the same compound, the figures for the growth in test [19] and in test [20] were 6.71% (active) and 31.6%, respectively.
`CC(C)(C)OC(=O)CN1CCc2c(sc3ncnc(N/N=C/c4cccc5ccccc45)c23)C1`: the growth in test [1] was 66.4%; in test [2], 6.22% (active); in [3] it was 72.2%; in test [4], 39.9%; in test [5] it was 55.9%; in [6], 60.2%. Further, the growth is 51.5% in test [7]; 24.3% in test [8]; 38.8% in test [9]; 42.7% in test [10]; 16.7% in test [11]; 45% in test [12]. The growth in test [13] was 46%; in test [14], 53.7%; in test [15] it was 45.7%; in test [16] it was 31.9%; in test [17] it was 11.1%; in [18], 6.64% (active). Besides, the growth in test [19] was 26.2%; in test [20], 50.1%.
